Measurements: publication PMC5540273 (PLoS ONE, 2017)

Tests used:
Details in all cases: concentration: 1 μM, replicates: in singlicate; n = 1
[1] = tested on: BLK
[2] = tested on: BMPR1A
[3] = tested on: BMPR1B
[4] = tested on: BMPR2
[5] = tested on: BMX
[6] = tested on: BRAF
[7] = tested on: T1, BRK
T1 construct: gene PTK6

[8] = tested on: BRSK1
[9] = tested on: BRSK2
[10] = tested on: BTK
[11] = tested on: BUB1
[12] = tested on: CAMK1B
[13] = tested on: CAMK1D
[14] = tested on: CAMK1G
[15] = tested on: CAMK1
[16] = tested on: CAMK2A
[17] = tested on: CAMK2B
[18] = tested on: CAMK2D
[19] = tested on: CAMK2G
[20] = tested on: CAMK4
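Also: KINOMEscan kinase panel screen.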

Compound	%Inh [1]	%Inh [2]	%Inh [3]	%Inh [4]	%Inh [5]	%Inh [6]	%Inh [7]	%Inh [8]	%Inh [9]	%Inh [10]	%Inh [11]	%Inh [12]	%Inh [13]	%Inh [14]	%Inh [15]	%Inh [16]	%Inh [17]	%Inh [18]	%Inh [19]	%Inh [20]
O=C(c1ccc(-c2cc(-c3c[nH]nc3-c3ccccn3)ccn2)cc1)N1CCOCC1 [GW812171]	0%	0%	11%	16%	0%	32%	0%	0%	10%	0%	20%	0%	21%	0%	14%	0%	0%	0%	0%	0%
CCc1nc(-c2cccc(C)c2)c(-c2ccnc(NCc3ccccc3)c2)s1	0%	0%	0%	9%	0%	38%	0%	2%	0%	0%	18%	0%	6%	9%	40%	11%	0%	0%	10%	0%
NS(=O)(=O)c1cccc(-c2ccc3nccc(-c4cccc(S(N)(=O)=O)c4)c3c2)c1 [GW867253]	0%	0%	3%	33%	0%	0%	0%	0%	5%	0%	17%	0%	0%	0%	0%	0%	0%	0%	0%	0%
Cl.Oc1cccc(Nc2ccnc3cc(-c4ccncc4)ccc23)c1 [GW494601]	99.1%	84%	99.9%	30%	28%	76%	90%	14%	4%	46%	81%	5%	5%	0%	35%	0%	0%	6%	29%	0%
Fc1ccc(-c2nn3c(OCC(F)(F)F)cccc3c2-c2ccncc2)cc1 [GW514784]	43%	0%	0%	1%	2%	44%	1%	0%	0%	31%	99%	0%	7%	0%	0%	0%	0%	0%	22%	0%
COC(=O)Nc1nc2cc(Oc3ccc(NC(=O)Nc4cc(F)ccc4F)cc3)ccc2[nH]1.Cl [GW701424]	25%	0%	0%	24%	9%	53%	0%	0%	0%	6%	77%	27%	20%	7%	4%	0%	0%	20%	11%	0%
Cc1cccc(-c2nc(Nc3ccc4ncsc4c3)c3ccccc3n2)n1 [GW867588]	11%	0%	0%	15%	0%	7%	0%	0%	0%	0%	47%	21%	14%	0%	26%	0%	0%	2%	9%	0%
Cc1nnc(-c2ccc3ncc(-c4ccc(S(C)=O)cc4)n3c2)o1 (centres unmarked)	0%	9%	16%	18%	0%	62%	14%	14%	0%	24%	16%	6%	0%	26%	0%	0%	0%	25%	27%	0%
CC(=O)Nc1ccc(COc2ccc(Nc3ccnc4cc(-c5ccccn5)ccc34)cc2)cc1.Cl [GW440148]	53%	0%	0%	1%	17%	0%	57%	0%	0%	0%	5%	23%	10%	7%	20%	0%	0%	18%	21%	0%
COc1cc2ncn(-c3cc(OCc4sccc4Cl)c(C(N)=O)s3)c2cc1OC [GSK448459]	32%	0%	0%	14%	0%	0%	11%	37%	45%	0%	55%	25%	0%	0%	4%	0%	0%	2%	12%	0%
O=C(NOCC1CC1)c1ccc(F)c(F)c1Nc1ccc(I)cc1Cl	0%	0%	0%	0%	0%	0%	0%	0%	0%	0%	0%	0%	0%	0%	0%	0%	0%	0%	0%	32%
O=C1Cc2cc(Nc3nc(NCc4cccc(S(=O)(=O)C(F)(F)F)c4)ncc3C(F)(F)F)ccc2N1	1%	0%	18%	19%	0%	1%	0%	3%	0%	0%	34%	11%	0%	2%	0%	0%	0%	5%	8%	4%
COc1cc2c(cc1OC[C@@H](O)CO)ncc1c3ccc(C#N)cc3[nH]c21	24%	5%	0%	0%	0%	0%	0%	0%	0%	0%	94.3%	27%	0%	0%	0%	89%	61%	84%	61%	0%
COc1ccc(CNC(=O)NC2CCN(c3ccnc(Nc4ccc(OC)cc4)n3)C2)cc1 (centres unmarked) [GSK1379727]	43%	0%	0%	30%	6%	0%	9%	0%	0%	12%	56%	47%	21%	0%	18%	0%	0%	0%	8%	0%
Nc1nc(-c2ccc3c(N)n[nH]c3c2)cc(N2CCCC2)n1 [GSK2227430]	7%	0%	0%	0%	1%	0%	20%	0%	0%	0%	30%	3%	20%	0%	25%	0%	0%	0%	21%	0%
CC(C)Oc1ccc2c(-c3ccnc(Nc4ccc(N5CCN(C)CC5)cc4)n3)cnn2n1 [GW696155]	23%	0%	90.5%	19%	4%	43%	6%	0%	0%	20%	99.4%	96.3%	97.8%	56%	71%	44%	31%	54%	48%	0%
COc1ccc(Nc2ncc(C#N)c(Nc3ccccc3C(N)=O)n2)cc1N1CCN(C)CC1.Cl [GSK1558669]	99.8%	0%	80%	92%	75%	98.6%	99.7%	90.9%	88%	97.2%	87%	100%	99.1%	83%	95.6%	92.5%	78%	83%	86%	0%
Cc1cccc(Cn2ccn3c(=O)cc(N4CCOCC4)nc23)c1 [GSK2297542]	57%	0%	0%	0%	27%	4%	22%	0%	6%	0%	34%	19%	70%	9%	71%	0%	0%	9%	28%	20%
Cc1cccc(-c2nc(-c3ccc(S(C)(=O)=O)cc3)sc2-c2ccncc2)c1	0%	0%	0%	0%	0%	15%	0%	40%	27%	0%	25%	0%	15%	9%	5%	0%	0%	4%	5%	0%
